Assay outcomes deposited in PubChem by several laboratories.
In the library only some 2.8% were active in any assay of this set; here they are far more common.
EBV LMP1 NFkB – EBV LMP1-driven NF-kappaB luciferase reporter inhibitors, primary screen, cell-based, luminescence, single point; LMP1-induced NF-kappaB luciferase reporter cells; 350,000 tested, 0.69% active; inhibition, % at 12.5 µM; in the data active = inhibition above about 41%; inconclusive = no clear call, values can overlap the other calls;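 also: 0% = neutral control wells and 100% = reference inhibitor control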
Shn3 3UTR inh – reduction of Shn3 3'UTR firefly luciferase signal, primary screen, Schnurri-3 inhibitor project, cell-based, Clone20 osteoblasts, set 2 | AID 588674, 2011 | inhibition, % at 12.5 µM | 360,000 tested, 0.52% active | Clone20 osteoblast Shn3 3'UTR firefly luciferase, 24 h;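 active = mean inhibition of at least 75% with every replicate also reaching 75%; inconclusive = mean inhibition at least 75% but some replicate below; inactive = mean inhibition below 75%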;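 also: 0% = median of neutral control wells and 100% = pilot-screen positive control compound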
PAX8 inh HTS – inhibitors of PAX8-driven TPO luciferase reporter, primary screen, RMG-I cells, single concentration; SteadyGlo, 24 h; inhibition, % at 12.6 µM; 360,000 tested, 1.2% active;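 active = mean replicate inhibition at least 60% with every replicate also reaching 60%; inconclusive = only one of the two criteria is met; inactive = mean below 60% and not all replicates reaching 60%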;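 also: luciferase light reporting Pax8 driven TPO promoter activity; plate controls were median of neutral control wells for no effect and mitoxantrone controls for full effect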
MITF TRPM1 inh – inhibitors of MITF-dependent TRPM1 promoter reporter, primary screen, cell-based, SK-MEL-5, single point, luciferase. 330,000 tested, 0.83% active. AID 488899, 2010. SK-MEL-5 TRPM1 promoter luciferase, 24 h. inhibition, % at 12.5 µM;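 active = mean inhibition across replicates of 60% or more, whatever share of single replicates reaches that level; inconclusive = some that reach 60%, reason not given; inactive = mean inhibition across replicates below 60%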
HIF-2a block – HIF-2a reporter inhibitors, primary screen, luminescence, 786-0 RCC cells. 786-0 RCC cells HIF-2a reporter, luciferase luminescence, overnight. inhibition, % at 18.8 µM. 360,000 tested, 0.72% active. AID 624352, 2012;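 active = inhibition of the luminescence signal of 40% or more relative to plate controls, in a single-dose primary screen at 18.75 µM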
Peg3 prom inh – Peg3 promoter-driven luciferase inhibitors, primary screen, cell-based, HeLa, luciferase luminescence; HeLa PEG-Prom luciferase reporter, overnight; 360,000 tested, 1.7% active; inhibition, % at 20 µM;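 active = inhibition of at least 50% at 20 µM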
Starred values were filed as active, the others as inactive; ? = inconclusive; . = not tested or not shown; ! = not active in a repeat.

SMILES | EBV LMP1 NFkB | Shn3 3UTR inh | PAX8 inh HTS | MITF TRPM1 inh | HIF-2a block | Peg3 prom inh
CN1CCN(NC(=O)c2cc(-c3cccc(Cl)c3)nc3ccccc23)CC1 | -7 | -2 | -10 | -2 | 2 | 22
CCCC(=O)N(Cc1cc(=O)[nH]c2ccccc12)c1cccc(C)c1 | 5 | 8 | 5 | 13 | 21 | 16
O=C(Nc1ccccc1)C1=C[C@H](c2ccc(C(F)(F)F)cc2)C[C@H](OCCCCO)O1 | -8 | -39 | 87*! | -36 | -186 | -130
CC(C)(C)c1ccc(SC2=C[C@@]3(O)CC[C@@H](O)[C@@](Sc4ccc(C(C)(C)C)cc4)(C2=O)[C@H]3O)cc1 | . | . | 85* | . | -77 | .
CCCC(=O)Nc1ccc2c(c1)OC[C@H](C)N(C(=O)c1cnccn1)C[C@@H](C)[C@H](OC)CN(C)C2=O | . | . | 2 | . | . | .
C[C@@H]1CN([C@@H](C)CO)C(=O)c2cccc(NS(=O)(=O)c3ccc(Cl)cc3)c2O[C@@H]1CN(C)Cc1ccc(-c2ccccc2)cc1 | . | . | 65* | . | . | .
C[C@@H]1CN([C@@H](C)CO)S(=O)(=O)c2ccc(C#CC3CCCC3)cc2O[C@H]1CN(C)Cc1cccnc1 | . | . | 84* | . | . | .
Cc1onc(-c2c(Cl)cccc2Cl)c1C(=O)N[C@@H]1C(=O)N2[C@@H]1SC(C)(C)[C@@H]2C(=O)O | 75*! | 91*! | 3 | 17 | 14 | -5
Cc1ccccc1S(=O)(=O)NCC[C@H]1CC[C@@H](NC(=O)Nc2cccc(F)c2)[C@@H](CO)O1 | . | . | 5 | . | . | .
CO[C@H]1CN(C)C(=O)c2ccc(NC(=O)C3CCC3)cc2OC[C@H](C)N(Cc2nccs2)C[C@@H]1C | . | . | 3 | . | . | .
O=C(O)c1ccccc1Nc1cc(Cl)c2nonc2c1[N+](=O)[O-] | 1 | -2 | 7 | 10 | 18 | 14
Cc1nnc(NC(=O)c2ccc3c(c2)OCO3)s1 | -13 | -34 | -110 | -47 | -184 | -160
COc1ccccc1NS(=O)(=O)c1cccc(C(=O)NC2CCN(Cc3ccccc3)CC2)c1 | 32 | 87* | . | 24 | 7 | 17
COc1ccc(COc2cc(-c3cccc(OC)c3)nc3ccc(NC(=O)c4ccc(N(C)C)cc4)cc23)cc1 | -5 | 34 | . | 2 | -2 | 31
Cc1ccc(S(=O)(=O)N2CCN(c3ncnc4scc(-c5ccccc5)c34)CC2)cc1 | -8 | 24 | -7 | 29 | -4 | 8
Cn1c(Oc2ccc(F)cc2)c(C=O)c2ccccc21 | 6 | 5 | 2 | 18 | 22 | 9
COCCn1c(-c2ccc(OC)cc2)cnc1SCC(=O)Nc1ccc(OC)cc1OC | 2 | 19 | -2 | -1 | 11 | 64*
Cc1ccccc1Cn1c(=N)n(CC(=O)c2ccc([N+](=O)[O-])cc2)c2ccccc21 | -26 | -13 | . | 66* | 20 | 71*
Cc1cc(N2CCN(c3ccc(C(F)(F)F)cc3[N+](=O)[O-])CC2)c2ccccc2n1 | 5 | 53 | 34 | 10 | 17 | 10
O=C(/C=C/c1ccccc1)c1ccc2c(c1)OCCCCO2 | -45 | -71 | -145 | -92 | -123 | -169
O=C(NC1CCC1)[C@H]1[C@H](CO)[C@H]2Cn3c(cccc3=O)[C@@H]1N2Cc1cc(F)ccc1F | . | . | -10 | . | . | .
COc1ccc(NC(=O)Nc2ccc3c(c2)C(=O)N([C@@H](C)CO)C[C@@H](C)[C@@H](CN(C)Cc2ccc(C(F)(F)F)cc2)OCCCC[C@@H](C)O3)cc1 | . | . | 84* | . | . | .
O=C(C[C@H]1C[C@H]2c3cc(NC(=O)NC4CCCC4)ccc3O[C@H]2[C@H](CO)O1)NCc1ccccn1 | . | . | 11 | . | . | .
COc1ccc2c3c(n(C)c2c1)[C@H](CO)N(C(=O)C1CCC1)CC31CCN(Cc2cccc(F)c2)CC1 | . | . | 60* | . | . | .
CC(C)C[C@H](NC(=O)c1nc[nH]c1C(=O)N[C@@H](CCCCNC(=O)OC(C)(C)C)C(=O)OC(C)(C)C)C(=O)OC(C)(C)C | -1 | 2 | 102* | 17 | 21 | 15
SMILES | EBV LMP1 NFkB | Shn3 3UTR inh | PAX8 inh HTS | MITF TRPM1 inh | HIF-2a block | Peg3 prom inh
CCOc1ccc(NC(=O)N(O)C2(C#N)CCCCC2)cc1 | 3 | 1 | 1 | -3 | 6 | 96*
Cc1noc(C)c1S(=O)(=O)N(C)C[C@@H]1Oc2c(NS(=O)(=O)c3ccccc3)cccc2C(=O)N([C@H](C)CO)C[C@@H]1C | . | . | -16 | . | . | .
COc1ccccc1-c1ccc2c(c1)O[C@@H](CN(C)Cc1ccc3c(c1)OCO3)[C@@H](C)CN([C@@H](C)CO)S2(=O)=O | . | . | 66* | . | . | .
C[C@@H]1CN([C@H](C)CO)C(=O)c2ccccc2-c2ccccc2CO[C@H]1CN(C)C(=O)Cc1ccccc1 | . | . | 13 | . | . | .
CCCN(C)C[C@H]1OCCCC[C@H](C)Oc2ccc(NC(=O)C3CCCCC3)cc2C(=O)N([C@H](C)CO)C[C@H]1C | . | . | -8 | . | . | .
CC1=CC(=NOC(=O)/C=C/c2ccccc2)C=C(C)C1=O | 59* | 16 | . | 2 | -2 | -18
Cc1ccc(S(=O)(=O)Nc2ccc3c(c2)C(=O)N([C@@H](C)CO)C[C@@H](C)[C@@H](CN(C)C)OCCCC[C@H](C)O3)cc1 | . | . | 87* | . | . | .
C[C@H](CO)N1C[C@H](C)[C@H](CN(C)Cc2ccc(C(F)(F)F)cc2)OCCCC[C@H](C)Oc2ccc(NC(=O)NC3CCCCC3)cc2C1=O | . | . | 91* | . | . | .
O=C(C1CC(=O)N(c2ccc3c(c2)OCCO3)C1)N1CCN(Cc2ccccc2F)CC1 (stereo not given) | 70* | 16 | 0 | -3 | 7 | -5
CCOc1ccc(/C=N/Nc2cc(N3CCOCC3)ncn2)c(O)c1 | 56* | 93* | 49 | . | -8 | 34
CC(C)[C@H]1CN=C2N(C[C@H](C)NC(=O)CCC3CCCCC3)[C@H](Cc3ccc(O)cc3)CN21 | 0 | 5 | -17 | -10 | -12 | -9
C[C@H]1CCCCO[C@H](CN(C)C(=O)Nc2ccc(F)cc2)[C@@H](C)CN([C@@H](C)CO)C(=O)c2cc(NS(=O)(=O)c3ccc(F)cc3)ccc2O1 | . | . | 67* | . | . | .
O=S(=O)(c1ccccc1F)N1CC[C@H]2[C@H](CO)Nc3ccc(C4=CCCCC4)cc3[C@H]21 | . | . | 95* | . | . | .
COC(=O)CCC(=O)Nc1ccc(NC(=O)CCC(=O)OC)cc1 | 6 | 3 | . | -4 | 22 | 2
O=C(COC(=O)c1ccco1)Nc1cccc(S(=O)(=O)N2CCOCC2)c1 | -4 | -8 | 92* | . | 5 | -3
O=C(NCCc1ccc(Cl)cc1)C1CCC(CNc2nc(=S)[nH]c3ccccc23)CC1 (stereo not given) | 15 | 36 | 40 | 76* | 35 | 31
CCN1CCN(Cc2ccc(NC(=O)c3cc(NC(=O)N4CCNC4=O)cc(OC)c3)cc2C(F)(F)F)CC1 | 11 | 13 | 9 | -4 | -37 | 97*!
C[C@H]1CN([C@@H](C)CO)C(=O)c2cc(NS(=O)(=O)c3ccc(Cl)cc3)ccc2O[C@H]1CN(C)S(=O)(=O)c1ccc(Cl)cc1 | . | . | -6 | . | . | .
O=C1c2ccccc2C(=O)c2cc(N3CCCCC3)ccc21 | 45* | 42 | 9 | 44 | -10 | 13
C[C@@H]1CCCCO[C@@H](CN(C)C)[C@@H](C)CN([C@@H](C)CO)C(=O)c2cc(NC(=O)Nc3ccc(F)cc3)ccc2O1 | . | . | -11 | . | . | .
